These results are taken from PubChem BioAssay (NCATS).

Where “and” joins values, the source holds several entries; their conditions need not be identical. Equal values may be shown once. Inconclusive results are not listed. Unmarked numbers belong to inactive results. Calls of active or inactive are those of the source. The call rests on the fitted dose curve; in most records, active means well fitted curve in the direction sought with a large enough effect; inconclusive means small, poorly fitted or top-dose-only effect, or another doubt; inactive means no such curve, though single readings can be large; an effect the other way counts as inactive or inconclusive.
On the % scale 0 is the no-effect control and ±100 the full control effect; potency means the concentration at half of the fitted maximal effect.

System in one assay: not listed separately
Nature of the assay: Drug repurposing screens with cells derived from glioblastoma tumor samples (AID 1345199). Further: nearly all actives have a fitted effect of over 40% in size. Conditions: GBM patient neurospheres viability, ATP luminescence, 48 h; at 45.9 µM (top of the series); tumour line D. The gist of the method: (§1)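 Four patient lines of CD133+ GBM neurospheres were screened at several concentrations; hits were retested in those lines plus three slower-growing GBM lines, using 48-hour treatment and ATP-based viability.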
Turning to `Nc1ccn([C@@H]2CS[C@H](CO)O2)c(=O)n1`, the activity, negative = cell killing is -12.1%.

Take `O=C(O)CO.[NH2-].[NH2-].[Pt+2]`: the activity, negative = cell killing was 26.7%.

As for `COc1c(N2C[C@@H]3CCCN[C@H]3C2)c(F)cc2c(=O)c(C(=O)O)cn(C3CC3)c12`, the activity, negative = cell killing was -16.2% and 10%.

Staying with this assay, now noted: GBM patient neurospheres viability, ATP luminescence, 48 h; at 46 µM (top of the series); tumour line A.
Regarding `Nc1ccn([C@@H]2CS[C@H](CO)O2)c(=O)n1`, the activity, negative = cell killing is -14.9%.

Take `O=C(O)CO.[NH2-].[NH2-].[Pt+2]`: the activity, negative = cell killing was -24.8%.

As to `COc1c(N2C[C@@H]3CCCN[C@H]3C2)c(F)cc2c(=O)c(C(=O)O)cn(C3CC3)c12`, the activity, negative = cell killing was -18.3%.

Still in this assay, the particulars now being: GBM patient neurospheres viability, ATP luminescence, 48 h; at 46.1 µM (top of the series); tumour line C.
Regarding `Nc1ccn([C@@H]2CS[C@H](CO)O2)c(=O)n1`, the activity, negative = cell killing is 6.78%.

Regarding `O=C(O)CO.[NH2-].[NH2-].[Pt+2]`, the activity, negative = cell killing was -11%.

`COc1c(N2C[C@@H]3CCCN[C@H]3C2)c(F)cc2c(=O)c(C(=O)O)cn(C3CC3)c12`: the activity, negative = cell killing is 4.44% and 2.53%.

Another assay deals with astro (control astrocytes). The assay is described as above. Conditions: viability, ATP luminescence, 48 h; series mostly up to 45.9 µM. The gist of the method:
as §1
Consider `Nc1ccn([C@@H]2CS[C@H](CO)O2)c(=O)n1`, for which the Potency entry was “inactive”.

In the case of `C=CC(=O)Nc1cc2c(Nc3ccc(F)c(Cl)c3)ncnc2cc1OCCCN1CCOCC1`, the Potency was 11.2 µM (active).

On to `O=C(O)CO.[NH2-].[NH2-].[Pt+2]`, for which the Potency result is “inactive”.

Take `COC(=O)C1=C(C)NC(C)=C(C(=O)OCCN2CCN(C(c3ccccc3)c3ccccc3)CC2)C1c1cccc([N+](=O)[O-])c1` (stereo unspecified): the Potency entry is “inactive”.

Consider `COc1c(N2C[C@@H]3CCCN[C@H]3C2)c(F)cc2c(=O)c(C(=O)O)cn(C3CC3)c12`, for which the Potency result was “inactive”.

Regarding `CC[C@H]1CN2CCc3cc(OC)c(OC)cc3[C@H]2C[C@@H]1C[C@@H]1NCCc2cc(OC)c(OC)cc21`, the Potency is 0.447 µM (active).

System in the next assay: not listed separately
Nature of the assay: qHTS assay to identify inhibitors of the type 1 interferon - major histocompatibility complex class I in skeletal muscle: Counter screen cell viability and HiBit confirmation (AID 1347412). Further: nearly all actives have a fitted effect of over 60% in size. The conditions noted are these: iHSKM muscle cells + IFN-b, HiBiT or CellTiter-Glo, 24 h; HiBiT. The gist of the method: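 HLA-B*08:01–HiBiT knock-in immortalized human myoblasts (C25cl48) stimulated with 4.0 ng/ml human IFN-beta and dosed with compound in a 12-point 1:3 titration (top final 46 uM). After 24 hrs at 37 C, HiBiT lytic luminescence or CellTiter Glo ATP read out.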
For orientation: Quantitative high-throughput screening tests each substance at several concentrations.
For the molecule `C=CC(=O)Nc1cc2c(Nc3ccc(F)c(Cl)c3)ncnc2cc1OCCCN1CCOCC1`, the Potency was 15.7 µM (active).

Regarding `Cc1ccc(C(=O)Nc2ccc(CN3CCN(C)CC3)c(C(F)(F)F)c2)cc1C#Cc1cnc2cccnn12`, the Potency was 6.25 µM (active).

On to `Nc1ncnc2c1c(-c1cnc3[nH]ccc3c1)nn2C1CCCC1`, for which the Potency is 2.22 µM (active).

Turning to `CC(C)(C)c1cnc(CSc2cnc(NC(=O)C3CCNCC3)s2)o1`, the Potency is 0.351 µM (active).

On to `Nc1nc(Nc2ccc(S(N)(=O)=O)cc2)nn1C(=O)c1c(F)cccc1F`, for which the Potency is 2.49 µM (active).

In the case of `Fc1cc(-c2cccc3ncc(-c4cnn(C5CCNCC5)c4)nc23)cc(F)c1CN1CCOCC1`, the Potency is 19.8 µM (active).

Turning to `O=C(c1ccc(Nc2nccc(-c3cc4ccccc4s3)n2)cc1)N1CCC(N2CCCC2)CC1`, the Potency was 17.6 µM (active).

As for `N#CCNC(=O)c1ccc(-c2ccnc(Nc3ccc(N4CCOCC4)cc3)n2)cc1`, the Potency was 4.43 µM (active).

With `O=C(Nc1cc(C(F)(F)F)cc(C(F)(F)F)c1)c1cc(Cl)ccc1O`, the Potency is 15.7 µM (active).

Consider `Cc1cc(Nc2cc(CN3CCOCC3)c3nc(C)c(Cc4ccc(Cl)cc4F)n3n2)n[nH]1`, for which the Potency was 3.52 µM (active).

With `Cc1cc(Nc2nc(N[C@@H](C)c3ccc(F)cc3)c(C#N)cc2F)n[nH]1`, the Potency is 2.22 µM (active).

On to `Nc1ncnc2c1c(-c1cccc(OCc3ccccc3)c1)cn2C1CC(CN2CCCC2)C1` (stereo unspecified), for which the Potency is 22.2 µM (active).

On to `Cc1cc(Nc2cc(NC(=O)c3c(Cl)cccc3Cl)ccn2)nc(N)n1`, for which the Potency was 2.79 µM (active).

The assay is the same for the next values; noted with them: iHSKM muscle cells + IFN-b, HiBiT or CellTiter-Glo, 24 h; Viability; at 45.9 µM (top of the series).
For the molecule `C=CC(=O)Nc1cc2c(Nc3ccc(F)c(Cl)c3)ncnc2cc1OCCCN1CCOCC1`, the activity change, negative = inhibition is -26.8%.

In the case of `CC1(O)CC(c2nc(-c3ccc4ccc(-c5ccccc5)nc4c3)c3c(N)nccn23)C1` (stereo unspecified), the activity change, negative = inhibition was -13.8%.

`CC(C)(C)c1cnc(CSc2cnc(NC(=O)C3CCNCC3)s2)o1`: the activity change, negative = inhibition is 9.32%.

Take `Nc1nc(Nc2ccc(S(N)(=O)=O)cc2)nn1C(=O)c1c(F)cccc1F`: the activity change, negative = inhibition was 19%.

For `Cc1cc(C(=O)N2CCN(c3cccc(Cl)c3)CC2)n(-c2ccccc2)n1`, the activity change, negative = inhibition is -19.8%.

`N#CCNC(=O)c1ccc(-c2ccnc(Nc3ccc(N4CCOCC4)cc3)n2)cc1`: the activity change, negative = inhibition was -6.53%.

As to `COC(=O)Nc1nc2ccc(C(=O)c3ccc(F)cc3)cc2[nH]1`, the activity change, negative = inhibition was -28.8%.

Take `Cc1cc(Nc2cc(NC(=O)c3c(Cl)cccc3Cl)ccn2)nc(N)n1`: the activity change, negative = inhibition was 21.4%.
